# Measurements as given in PubChem BioAssay (EPA / NIEHS).
# Activity calls are given as the source filed them. How the source made its calls: active means hit-call score of the fitted dose curve at least 0.9, where 1 is the maximum; inactive means score below 0.9.
# Biological target: Retinoic acid receptor alpha (Homo sapiens) (UniProt P10276)
# Assay: ATG_DR5_RAR_CIS: Attagene CIS-FACTORIAL HepG2 Assay for human Retinoic Acid Receptor Alpha (RARE), DR5 submotif (AID 2282934);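 on AC50: reporter responds to endogenous RAR alpha beta and gamma in HepG2 not RARA alone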
# Conditions: HepG2 Attagene cis-factorial RARE DR5 reporter, mRNA; actives raise or lower the signal
# Protocol: ATG_CIS is a cell-based, multiplexed-readout assay that uses HepG2, a human liver cell line, with measurements taken at 24 hours after chemical dosing in a 24-well plate.ATG_DR5_RAR_CIS is one of 52 assay component(s) measured or calculated from the ATG_CIS assay. It is designed to make measurements of mRNA induction, a form of inducible reporter, as detected with fluorescence intensity signals by Reverse transcription polymerase chain reaction (RT-PCR) and Capillary electrophoresis technology.Data from the assay component ATG_DR5_RAR_CIS was analyzed into 1 assay endpoint. This assay endpoint, ATG_DR5_CIS, was analyzed with bidirectional fitting relative to DMSO as the negative control and baseline of activity. Using a type of inducible reporter, measures of mRNA for gain or loss-of-signal activity can be used to understand the reporter gene at the transcription factor-level as they relate to the gene RARA and RARB and RARG. Furthermore, this assay endpoint can be referred to as a primary readout, because this assay has produced multiple assay endpoints where this one serves a reporter gene function. To generalize the intended target to other relatable targets, this assay endpoint is annotated to the nuclear receptor intended target family, where the subfamily is non-steroidal.
# Human liver HepG2 cells are transiently transfected with multiple reporter transcription units (MRTUs) in 6-well plates using FuGene 6 reagent (Roche; 3 ml FuGene/1 mg DNA). The MRTU constructs are regulated by a cis-regulating element (promoter). […] A major difference between the CIS and TRANS system is that in CIS activities of endogenous TFs are measured, whereas the TRANS assay evaluates changes in activities of exogenous, chimeric NR-Gal4 proteins. […] At the end of 24 hour incubation, total RNA was isolated using TriZol reagent (Invitrogen). The isolated RNA is then reverse-transcribed using oligo(dT) primer and Mo-MLV reverse transcriptase (Invitrogen) with DNAse I (Ambion) treatment for 30 min. The one-tenth of the produced cDNA was amplified by PCR using Taq DNA polymerase (Invitrogen) and two reporter sequence-specific primers. The PCR products were fluorescently labeled by primer extension with 6-arboxyfluorescein (6-FAM) 5'-labeled reporter sequence-specific primer (2 min at 95 C, 20 s at 68 C and 10 min at 72 C) and these products were digested with 5U of HpaI (New England Biolabs) for 2h at 37 C. The fragments were purified using Qiaquick PCR columns (Qiagen), analyzed on an ABI 3130xL genetic analyzer (Applied Biosystems) with peak positions identified by using a set of X-rhodamine (ROX)-labeled MapMarker1000 molecular weight standards (BioVentures). The raw capillary electrophoresis data was processed using Attagraph software (Attagene).
# Retinoic acid receptor alpha (Homo sapiens), sequence (P10276 whole entry, looked up): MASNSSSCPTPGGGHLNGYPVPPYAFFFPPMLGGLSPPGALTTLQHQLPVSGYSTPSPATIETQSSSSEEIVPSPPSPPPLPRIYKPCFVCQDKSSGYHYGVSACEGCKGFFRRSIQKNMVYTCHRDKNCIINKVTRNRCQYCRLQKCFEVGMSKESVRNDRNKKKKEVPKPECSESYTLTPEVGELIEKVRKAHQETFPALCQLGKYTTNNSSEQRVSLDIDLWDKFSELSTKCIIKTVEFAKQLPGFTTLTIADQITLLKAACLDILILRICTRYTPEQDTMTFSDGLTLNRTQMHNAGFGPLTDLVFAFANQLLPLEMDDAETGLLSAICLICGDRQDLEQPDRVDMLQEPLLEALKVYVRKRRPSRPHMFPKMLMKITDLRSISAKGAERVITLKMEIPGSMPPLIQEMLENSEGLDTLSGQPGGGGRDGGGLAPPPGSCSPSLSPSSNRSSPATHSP
SMILES,outcome,AC50
C=CC(=O)OCCC(=O)O,inactive,–
CCCCCC(C)O (stereo not given),inactive,–
CC1(C)O[C@@H]2C[C@H]3[C@@H]4C[C@H](F)C5=CC(=O)CC[C@]5(C)[C@H]4[C@@H](O)C[C@]3(C)[C@]2(C(=O)CO)O1,inactive,–
CCCCCCCCCCCSCC(=O)O,–,2.13 µM (active)
CCCCCCOc1cc(C)c(O)c(C)c1C,inactive,–
CCOC(=O)[C@H](C)O,inactive,–
CC=CCO,inactive,–
CC[C@H]1OC(=O)[C@H](C)[C@@H](O[C@H]2C[C@@](C)(OC)[C@@H](O)[C@H](C)O2)[C@H](C)[C@@H](O[C@@H]2O[C@H](C)C[C@H](N(C)C)[C@H]2O)[C@](C)(O)C[C@@H](C)C(=NOCOCCOC)[C@H](C)[C@@H](O)[C@]1(C)O,inactive,–
Clc1nc2ccccc2s1,inactive,–
NCCCN1CCN(CCCN)CC1,inactive,–
CC(C)(C)c1n[nH]c(=O)n(N)c1=O,inactive,–
COc1ccc(C(Cl)=C(c2ccc(OC)cc2)c2ccc(OC)cc2)cc1,inactive,–
O=S(=O)(O)c1ccc2cc(O)c(S(=O)(=O)O)cc2c1,inactive,–
O=C1C=CC(=O)O1,inactive,–
SCCc1cnccn1,–,27.6 µM (active)
CCc1ccc2c(c1)C(=O)c1ccccc1C2=O,inactive,–
Nc1ccc(N=Nc2ccccc2)c(N)n1,inactive,–
CCCCCCCC/C=C\CCCCCCCC(=O)O,–,85.9 µM (active)
O=c1c2ccccc2oc2ccccc12,inactive,–
CC(C)(C)C(=O)CCc1ccc(Cl)cc1,inactive,–

SMILES,outcome,AC50
Cc1ccc(N/N=c2\c(=O)cc/c(=N/Nc3ccc(S(=O)(=O)O)cc3)c2=O)c(C)c1,inactive,–
C[Si](C)(CCCN)O[Si](C)(C)CCCN,inactive,–
CCCCCCCCCCCCCCCC[N+](C)(C)CC,inactive,–
CCO[Si](C)(OCC)OCC,inactive,–
CC=CC(=O)N(CC)c1ccccc1C,inactive,–
ON(Cc1ccccc1)Cc1ccccc1,inactive,–
[Cl][Bi]([Cl])([c]1ccccc1)([c]1ccccc1)[c]1ccccc1,inactive,–
CCCCC(CC)COCC1CO1 (stereo not given),inactive,–
O=CN1CCCCC1,inactive,–
CC(=O)OCC(=O)[C@@]12N=C(C)O[C@@H]1C[C@H]1[C@@H]3CCC4=CC(=O)C=C[C@]4(C)[C@H]3[C@@H](O)C[C@@]12C,–,27.5 µM (active)
Nc1nc2ccccc2[nH]1,inactive,–
CC1=Nc2ccc3ccccc3c2C1(C)C,inactive,–
CCO[Si](CCCN=C=O)(OCC)OCC,inactive,–
C=C(C)CCO,inactive,–
COc1ccc(NC(C)=O)cc1N,inactive,–
C=C1[C@H]2CC[C@@H]3[C@H]2C(C)(C)CCC[C@]13C,inactive,–
CCC(Cc1ccccc1)(C(=O)c1ccc(N2CCOCC2)cc1)N(C)C (stereo not given),–,73.1 µM (active)
O=c1[nH]c(=O)c2[nH]c(=O)[nH]c2[nH]1,inactive,–
CCCCC(CC)COC(=O)c1ccccc1 (stereo not given),inactive,–
Nc1ccc(N)c(Cl)c1,–,33.4 µM (active)
